Measurements taken from article PMC7862700, “An all-to-all approach to the identification of sequence-specific readers for epigenetic DNA modifications on cytosine”.

Legend:
Assay in all cases: DAPPL (digital affinity profiling via proximity ligation, sequencing); 10 mM Tris-HCl pH 7.5, 50 mM NaCl, 1 mM DTT, 4% glycerol, room temperature, 30 min; GST-TFs on glutathione beads, 16-mer random dsDNA library, 0.1% formaldehyde crosslink after washing; high values mean tight binding
Conditions in all cases: protein: recombinant; tags: N-terminal GST; dsDNA, one strand shown
FLI1 = molecular target: T1, FLI1 (Homo sapiens, UniProt Q01543 1-452)
T1 sequence: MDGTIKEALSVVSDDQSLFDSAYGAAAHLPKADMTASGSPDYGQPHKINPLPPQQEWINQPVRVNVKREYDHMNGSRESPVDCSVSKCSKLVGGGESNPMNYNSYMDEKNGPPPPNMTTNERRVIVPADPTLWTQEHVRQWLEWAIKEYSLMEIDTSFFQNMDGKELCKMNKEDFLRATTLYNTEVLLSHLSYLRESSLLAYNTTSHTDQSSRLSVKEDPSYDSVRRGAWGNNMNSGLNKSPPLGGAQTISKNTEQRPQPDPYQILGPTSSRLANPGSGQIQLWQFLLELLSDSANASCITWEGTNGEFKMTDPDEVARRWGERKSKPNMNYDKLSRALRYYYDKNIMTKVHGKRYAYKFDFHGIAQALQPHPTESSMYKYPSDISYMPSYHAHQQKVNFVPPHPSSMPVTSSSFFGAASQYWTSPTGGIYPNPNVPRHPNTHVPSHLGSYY
In short: (§1)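 Human transcription factors were made in yeast as GST fusions, captured on glutathione beads and barcoded with DNA. With a tag-only sample included, the pool was incubated with 200 nmole of a random double-stranded 16-mer DNA library in Tris/NaCl/DTT/glycerol buffer at room temperature for 30 min, then crosslinked with 0.1% formaldehyde after washing, ligated by proximity, amplified and sequenced. For binding signal, each hexamer's read frequency for a factor is divided by its frequency for the tag-only sample.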

ELK1 = molecular target: T2, ELK1 (Homo sapiens, UniProt P19419 1-428)
T2 sequence: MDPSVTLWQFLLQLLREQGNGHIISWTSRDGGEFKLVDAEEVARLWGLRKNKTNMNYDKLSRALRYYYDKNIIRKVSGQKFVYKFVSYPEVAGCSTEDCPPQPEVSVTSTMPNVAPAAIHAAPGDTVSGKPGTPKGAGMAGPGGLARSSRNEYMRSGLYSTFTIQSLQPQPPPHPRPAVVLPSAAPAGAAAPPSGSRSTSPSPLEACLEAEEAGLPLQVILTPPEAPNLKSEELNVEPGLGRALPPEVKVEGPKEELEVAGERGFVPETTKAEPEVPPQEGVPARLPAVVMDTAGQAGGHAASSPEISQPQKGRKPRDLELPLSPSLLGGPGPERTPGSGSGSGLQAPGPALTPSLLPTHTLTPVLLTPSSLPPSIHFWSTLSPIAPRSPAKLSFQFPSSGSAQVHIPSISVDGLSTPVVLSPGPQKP
In short: as §1

GABPA = molecular target: T3, GABPA (Homo sapiens, UniProt Q06546 1-454)
T3 sequence: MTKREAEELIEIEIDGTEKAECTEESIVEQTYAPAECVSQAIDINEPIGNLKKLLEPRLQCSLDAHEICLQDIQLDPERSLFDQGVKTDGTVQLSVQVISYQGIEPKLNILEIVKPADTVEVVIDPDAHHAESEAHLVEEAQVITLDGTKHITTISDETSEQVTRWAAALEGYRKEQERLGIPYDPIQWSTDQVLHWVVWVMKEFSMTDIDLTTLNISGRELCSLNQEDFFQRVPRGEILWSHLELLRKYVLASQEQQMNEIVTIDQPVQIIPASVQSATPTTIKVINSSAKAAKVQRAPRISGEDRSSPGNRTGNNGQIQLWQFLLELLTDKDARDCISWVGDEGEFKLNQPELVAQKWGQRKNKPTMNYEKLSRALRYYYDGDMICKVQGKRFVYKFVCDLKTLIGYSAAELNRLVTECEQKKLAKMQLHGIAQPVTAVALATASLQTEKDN
In short: as §1

ERG = molecular target: T4, ERG (Homo sapiens, UniProt P11308 1-479)
T4 sequence: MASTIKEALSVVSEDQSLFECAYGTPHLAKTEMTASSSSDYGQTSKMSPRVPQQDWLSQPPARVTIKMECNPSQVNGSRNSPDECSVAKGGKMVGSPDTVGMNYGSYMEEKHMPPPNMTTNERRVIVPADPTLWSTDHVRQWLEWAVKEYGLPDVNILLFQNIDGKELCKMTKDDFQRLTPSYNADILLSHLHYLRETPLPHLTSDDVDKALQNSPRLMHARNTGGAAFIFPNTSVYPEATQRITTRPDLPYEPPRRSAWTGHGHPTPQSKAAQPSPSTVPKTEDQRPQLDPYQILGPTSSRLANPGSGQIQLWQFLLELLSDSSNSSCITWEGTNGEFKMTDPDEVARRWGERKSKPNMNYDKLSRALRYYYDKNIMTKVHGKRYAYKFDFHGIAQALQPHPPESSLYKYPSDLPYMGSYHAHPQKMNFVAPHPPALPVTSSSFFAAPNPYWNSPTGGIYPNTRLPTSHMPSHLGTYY
In short: as §1

ELF1 = ELF1 (Homo sapiens, UniProt P32519 1-619)
In short: as §1

EHF = molecular target: T5, EHF (Homo sapiens, UniProt Q9NZC4 1-300)
T5 sequence: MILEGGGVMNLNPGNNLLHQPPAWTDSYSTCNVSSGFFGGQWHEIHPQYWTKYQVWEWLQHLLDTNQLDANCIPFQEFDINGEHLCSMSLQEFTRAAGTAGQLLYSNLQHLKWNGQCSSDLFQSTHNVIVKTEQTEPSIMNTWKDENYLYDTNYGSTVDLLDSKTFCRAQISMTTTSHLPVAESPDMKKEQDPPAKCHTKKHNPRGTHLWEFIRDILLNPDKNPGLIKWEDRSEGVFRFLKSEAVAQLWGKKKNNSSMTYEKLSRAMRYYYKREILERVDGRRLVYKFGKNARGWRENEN
In short: as §1

SPI1 = SPI1 (Homo sapiens, UniProt P17947 1-270)
In short: as §1

SPIB = SPIB (Homo sapiens, UniProt Q01892 1-262)
In short: as §1

ELK3 = molecular target: T6, ELK3 (Homo sapiens, UniProt P41970 1-407)
T6 sequence: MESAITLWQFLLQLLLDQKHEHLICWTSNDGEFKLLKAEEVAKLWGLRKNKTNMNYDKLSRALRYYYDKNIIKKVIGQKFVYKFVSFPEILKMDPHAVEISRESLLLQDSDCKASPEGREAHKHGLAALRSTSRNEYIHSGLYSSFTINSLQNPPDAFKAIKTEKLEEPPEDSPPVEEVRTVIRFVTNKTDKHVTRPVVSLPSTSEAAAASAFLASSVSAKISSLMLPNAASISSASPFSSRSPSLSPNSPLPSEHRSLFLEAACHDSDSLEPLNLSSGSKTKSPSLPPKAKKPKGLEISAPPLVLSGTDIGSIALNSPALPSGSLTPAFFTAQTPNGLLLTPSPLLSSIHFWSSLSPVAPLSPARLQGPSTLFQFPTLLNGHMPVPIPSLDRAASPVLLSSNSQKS
In short: as §1

FEV = molecular target: T7, FEV (Homo sapiens, UniProt Q99581 1-238)
T7 sequence: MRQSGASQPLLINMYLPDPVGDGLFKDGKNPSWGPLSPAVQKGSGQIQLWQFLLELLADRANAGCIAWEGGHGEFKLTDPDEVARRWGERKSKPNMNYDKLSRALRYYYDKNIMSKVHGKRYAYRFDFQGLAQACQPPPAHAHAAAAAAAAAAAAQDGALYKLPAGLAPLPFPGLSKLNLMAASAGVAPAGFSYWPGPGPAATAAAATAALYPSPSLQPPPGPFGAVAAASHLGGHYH
In short: as §1

ETV5 = ETV5 (Homo sapiens, UniProt P41161 1-510)
In short: as §1

SPIC = molecular target: T8, SPIC (Homo sapiens, UniProt Q8N5J4 1-248)
T8 sequence: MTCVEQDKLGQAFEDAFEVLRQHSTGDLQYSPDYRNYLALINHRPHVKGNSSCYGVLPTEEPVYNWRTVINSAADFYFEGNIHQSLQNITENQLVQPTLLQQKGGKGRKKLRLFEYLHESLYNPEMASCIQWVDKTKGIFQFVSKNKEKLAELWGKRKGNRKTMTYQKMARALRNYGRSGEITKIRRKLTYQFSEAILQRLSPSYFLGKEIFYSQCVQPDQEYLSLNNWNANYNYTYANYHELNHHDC
In short: as §1

ELF4 = ELF4 (Homo sapiens, UniProt Q99607 1-663)
In short: as §1

ELK4 = molecular target: T9, ELK4 (Homo sapiens, UniProt P28324-2 1-405)
T9 sequence: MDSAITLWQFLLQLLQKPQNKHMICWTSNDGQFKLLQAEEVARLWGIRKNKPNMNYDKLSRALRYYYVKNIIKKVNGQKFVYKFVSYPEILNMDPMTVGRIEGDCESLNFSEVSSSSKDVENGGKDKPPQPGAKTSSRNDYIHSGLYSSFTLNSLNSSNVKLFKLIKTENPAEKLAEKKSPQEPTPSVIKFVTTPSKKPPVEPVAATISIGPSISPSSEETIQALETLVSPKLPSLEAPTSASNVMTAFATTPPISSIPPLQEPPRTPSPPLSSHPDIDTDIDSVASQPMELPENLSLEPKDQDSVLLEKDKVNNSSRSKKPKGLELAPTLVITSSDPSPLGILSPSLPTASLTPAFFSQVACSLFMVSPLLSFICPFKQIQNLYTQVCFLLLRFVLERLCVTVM
In short: as §1

ETV2 = molecular target: T10, ETV2 (Homo sapiens, UniProt O00321 1-342)
T10 sequence: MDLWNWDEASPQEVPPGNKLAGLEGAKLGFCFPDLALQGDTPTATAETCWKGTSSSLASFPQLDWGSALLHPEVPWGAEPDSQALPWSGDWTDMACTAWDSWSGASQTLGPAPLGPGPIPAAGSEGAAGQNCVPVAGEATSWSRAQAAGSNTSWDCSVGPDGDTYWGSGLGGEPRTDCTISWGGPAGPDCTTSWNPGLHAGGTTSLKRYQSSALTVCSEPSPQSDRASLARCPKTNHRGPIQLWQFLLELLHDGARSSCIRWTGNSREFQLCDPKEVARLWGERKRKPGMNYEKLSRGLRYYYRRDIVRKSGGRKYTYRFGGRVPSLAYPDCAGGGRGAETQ
In short: as §1

ELF3 = molecular target: T11, ELF3 (Homo sapiens, UniProt P78545 1-371)
T11 sequence: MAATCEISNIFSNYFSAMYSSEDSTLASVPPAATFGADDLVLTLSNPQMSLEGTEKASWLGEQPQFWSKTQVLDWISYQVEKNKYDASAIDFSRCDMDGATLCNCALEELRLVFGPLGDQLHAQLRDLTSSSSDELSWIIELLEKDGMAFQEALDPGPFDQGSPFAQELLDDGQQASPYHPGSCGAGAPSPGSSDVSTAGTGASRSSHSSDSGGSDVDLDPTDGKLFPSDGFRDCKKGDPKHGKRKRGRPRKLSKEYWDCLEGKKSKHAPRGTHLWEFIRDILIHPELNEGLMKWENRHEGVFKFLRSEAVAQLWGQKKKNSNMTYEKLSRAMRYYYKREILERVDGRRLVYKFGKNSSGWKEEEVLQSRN
In short: as §1

CRX = CRX (Homo sapiens, UniProt O43186 1-299)
In short: as §1

ETV1 = ETV1 (Homo sapiens, UniProt P50549 1-477)
In short: as §1

Chain of CRX (O43186 whole entry): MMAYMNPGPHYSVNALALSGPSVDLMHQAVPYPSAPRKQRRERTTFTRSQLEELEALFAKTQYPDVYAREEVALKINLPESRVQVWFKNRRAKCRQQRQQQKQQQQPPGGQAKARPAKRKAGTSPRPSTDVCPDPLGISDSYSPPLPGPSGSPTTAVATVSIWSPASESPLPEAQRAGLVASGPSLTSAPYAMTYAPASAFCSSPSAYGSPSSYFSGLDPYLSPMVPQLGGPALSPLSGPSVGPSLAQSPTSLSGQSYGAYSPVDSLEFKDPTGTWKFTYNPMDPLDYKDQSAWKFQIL
Chain of ETV5 (P41161 whole entry): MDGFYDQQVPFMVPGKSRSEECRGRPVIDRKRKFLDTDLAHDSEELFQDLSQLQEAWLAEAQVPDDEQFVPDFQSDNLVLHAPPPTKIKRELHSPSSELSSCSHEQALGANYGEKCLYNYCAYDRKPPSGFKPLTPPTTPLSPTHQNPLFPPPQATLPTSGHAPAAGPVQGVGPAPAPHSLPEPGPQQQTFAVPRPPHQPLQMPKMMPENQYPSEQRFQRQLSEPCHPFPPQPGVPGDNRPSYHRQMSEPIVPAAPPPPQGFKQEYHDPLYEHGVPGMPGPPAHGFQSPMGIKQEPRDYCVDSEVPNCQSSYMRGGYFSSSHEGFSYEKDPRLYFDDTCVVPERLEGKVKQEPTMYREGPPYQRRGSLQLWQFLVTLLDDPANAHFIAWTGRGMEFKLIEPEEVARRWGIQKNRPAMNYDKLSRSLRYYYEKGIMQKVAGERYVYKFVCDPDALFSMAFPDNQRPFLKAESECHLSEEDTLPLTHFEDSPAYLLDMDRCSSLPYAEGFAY
Chain of ETV1 (P50549 whole entry): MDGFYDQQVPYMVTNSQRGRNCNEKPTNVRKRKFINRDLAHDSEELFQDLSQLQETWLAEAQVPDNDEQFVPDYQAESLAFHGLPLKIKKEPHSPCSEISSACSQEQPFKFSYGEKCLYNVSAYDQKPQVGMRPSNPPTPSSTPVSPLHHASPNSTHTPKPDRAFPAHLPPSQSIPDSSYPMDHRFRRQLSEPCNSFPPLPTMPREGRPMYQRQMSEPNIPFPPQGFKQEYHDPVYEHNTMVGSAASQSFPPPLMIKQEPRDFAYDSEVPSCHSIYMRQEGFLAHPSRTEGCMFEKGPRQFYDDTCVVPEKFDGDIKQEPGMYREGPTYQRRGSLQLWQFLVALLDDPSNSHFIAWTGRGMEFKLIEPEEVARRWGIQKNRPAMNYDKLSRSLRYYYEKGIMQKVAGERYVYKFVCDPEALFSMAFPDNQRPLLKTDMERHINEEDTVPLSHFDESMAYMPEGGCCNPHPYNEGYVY
Chain of ELF4 (Q99607 whole entry): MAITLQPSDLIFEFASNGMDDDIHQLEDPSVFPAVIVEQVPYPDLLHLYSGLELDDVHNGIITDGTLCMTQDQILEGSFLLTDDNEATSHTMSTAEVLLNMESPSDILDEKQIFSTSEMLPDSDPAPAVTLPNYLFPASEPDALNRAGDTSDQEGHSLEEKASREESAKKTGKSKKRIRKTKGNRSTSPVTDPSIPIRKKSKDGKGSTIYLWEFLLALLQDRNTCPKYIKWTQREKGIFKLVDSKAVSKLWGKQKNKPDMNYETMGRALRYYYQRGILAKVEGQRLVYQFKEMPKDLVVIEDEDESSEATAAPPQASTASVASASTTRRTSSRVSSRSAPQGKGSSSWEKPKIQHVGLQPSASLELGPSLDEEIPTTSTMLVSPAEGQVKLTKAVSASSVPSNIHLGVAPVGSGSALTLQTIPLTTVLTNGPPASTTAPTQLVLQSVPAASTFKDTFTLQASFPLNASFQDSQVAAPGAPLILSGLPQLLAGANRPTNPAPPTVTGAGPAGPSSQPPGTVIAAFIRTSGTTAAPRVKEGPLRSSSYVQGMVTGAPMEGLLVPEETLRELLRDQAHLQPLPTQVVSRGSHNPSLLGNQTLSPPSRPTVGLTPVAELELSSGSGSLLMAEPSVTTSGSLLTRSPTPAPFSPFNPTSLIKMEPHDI
Chain of ELF1 (P32519 whole entry): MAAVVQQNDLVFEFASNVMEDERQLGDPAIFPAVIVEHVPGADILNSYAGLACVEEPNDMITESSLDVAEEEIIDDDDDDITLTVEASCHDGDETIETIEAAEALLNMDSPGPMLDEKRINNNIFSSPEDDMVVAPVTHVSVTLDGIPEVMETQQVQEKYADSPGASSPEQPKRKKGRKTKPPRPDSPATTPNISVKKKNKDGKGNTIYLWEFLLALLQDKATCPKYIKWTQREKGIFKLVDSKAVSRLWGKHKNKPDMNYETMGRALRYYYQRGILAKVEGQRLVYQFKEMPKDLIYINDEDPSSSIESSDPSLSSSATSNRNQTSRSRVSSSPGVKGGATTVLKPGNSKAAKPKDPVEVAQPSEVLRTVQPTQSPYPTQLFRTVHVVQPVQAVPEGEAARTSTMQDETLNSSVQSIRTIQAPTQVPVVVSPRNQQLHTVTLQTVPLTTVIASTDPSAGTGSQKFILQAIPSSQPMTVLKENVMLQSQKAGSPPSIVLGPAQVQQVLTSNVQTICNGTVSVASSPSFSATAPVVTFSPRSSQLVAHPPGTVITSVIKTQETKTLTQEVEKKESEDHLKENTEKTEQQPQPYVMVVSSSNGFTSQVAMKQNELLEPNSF
Chain of SPIB (Q01892 whole entry): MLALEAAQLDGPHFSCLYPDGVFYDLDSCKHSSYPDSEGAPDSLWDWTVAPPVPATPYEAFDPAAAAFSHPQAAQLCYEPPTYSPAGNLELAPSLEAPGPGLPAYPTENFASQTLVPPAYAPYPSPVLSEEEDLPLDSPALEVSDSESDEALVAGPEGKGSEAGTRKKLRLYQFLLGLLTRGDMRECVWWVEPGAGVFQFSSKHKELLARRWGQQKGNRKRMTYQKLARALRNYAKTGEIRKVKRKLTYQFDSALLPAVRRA

TACGTC
binding signal (FLI1): 1.19 fold enrichment (6-mer frequency, TF over GST control) | binding signal (ELK1): 1.16 fold enrichment (6-mer frequency, TF over GST control) | binding signal (GABPA): 1.13 fold enrichment (6-mer frequency, TF over GST control) | binding signal (ERG): 1.16 fold enrichment (6-mer frequency, TF over GST control) | binding signal (ELF1): 1.13 fold enrichment (6-mer frequency, TF over GST control) | binding signal (EHF): 1.25 fold enrichment (6-mer frequency, TF over GST control) | binding signal (SPI1): 1.12 fold enrichment (6-mer frequency, TF over GST control) | binding signal (SPIB): 1.31 fold enrichment (6-mer frequency, TF over GST control) | binding signal (ELK3): 1.21 fold enrichment (6-mer frequency, TF over GST control) | binding signal (FEV): 1.24 fold enrichment (6-mer frequency, TF over GST control) | binding signal (ETV5): 1.13 fold enrichment (6-mer frequency, TF over GST control) | binding signal (SPIC): 1.03 fold enrichment (6-mer frequency, TF over GST control) | binding signal (ELF4): 1.16 fold enrichment (6-mer frequency, TF over GST control) | binding signal (ELK4): 1.14 fold enrichment (6-mer frequency, TF over GST control) | binding signal (ETV2): 1.02 fold enrichment (6-mer frequency, TF over GST control) | binding signal (ELF3): 1.02 fold enrichment (6-mer frequency, TF over GST control) | binding signal (CRX): 1 fold enrichment (6-mer frequency, TF over GST control) | binding signal (ETV1): 1.24 fold enrichment (6-mer frequency, TF over GST control)

GCCTCC
binding signal (FLI1): 1.29 fold enrichment (6-mer frequency, TF over GST control) | binding signal (ELK1): 1.34 fold enrichment (6-mer frequency, TF over GST control) | binding signal (GABPA): 1.23 fold enrichment (6-mer frequency, TF over GST control) | binding signal (ERG): 1.33 fold enrichment (6-mer frequency, TF over GST control) | binding signal (ELF1): 1.27 fold enrichment (6-mer frequency, TF over GST control) | binding signal (EHF): 1.31 fold enrichment (6-mer frequency, TF over GST control) | binding signal (SPI1): 1.38 fold enrichment (6-mer frequency, TF over GST control) | binding signal (SPIB): 1.29 fold enrichment (6-mer frequency, TF over GST control) | binding signal (ELK3): 1.33 fold enrichment (6-mer frequency, TF over GST control) | binding signal (FEV): 1.32 fold enrichment (6-mer frequency, TF over GST control) | binding signal (ETV5): 1.31 fold enrichment (6-mer frequency, TF over GST control) | binding signal (SPIC): 1.38 fold enrichment (6-mer frequency, TF over GST control) | binding signal (ELF4): 1.34 fold enrichment (6-mer frequency, TF over GST control) | binding signal (ELK4): 1.22 fold enrichment (6-mer frequency, TF over GST control) | binding signal (ETV2): 1.29 fold enrichment (6-mer frequency, TF over GST control) | binding signal (ELF3): 1.24 fold enrichment (6-mer frequency, TF over GST control) | binding signal (CRX): 1.03 fold enrichment (6-mer frequency, TF over GST control) | binding signal (ETV1): 1.25 fold enrichment (6-mer frequency, TF over GST control)
